As a reminder, the residual activity is the signal under treatment as a percentage of the control signal.

Test [1] addresses T1, Serine/threonine-protein kinase TAO2 (Homo sapiens) (UniProt Q9UL54).
T1 sequence (whole entry): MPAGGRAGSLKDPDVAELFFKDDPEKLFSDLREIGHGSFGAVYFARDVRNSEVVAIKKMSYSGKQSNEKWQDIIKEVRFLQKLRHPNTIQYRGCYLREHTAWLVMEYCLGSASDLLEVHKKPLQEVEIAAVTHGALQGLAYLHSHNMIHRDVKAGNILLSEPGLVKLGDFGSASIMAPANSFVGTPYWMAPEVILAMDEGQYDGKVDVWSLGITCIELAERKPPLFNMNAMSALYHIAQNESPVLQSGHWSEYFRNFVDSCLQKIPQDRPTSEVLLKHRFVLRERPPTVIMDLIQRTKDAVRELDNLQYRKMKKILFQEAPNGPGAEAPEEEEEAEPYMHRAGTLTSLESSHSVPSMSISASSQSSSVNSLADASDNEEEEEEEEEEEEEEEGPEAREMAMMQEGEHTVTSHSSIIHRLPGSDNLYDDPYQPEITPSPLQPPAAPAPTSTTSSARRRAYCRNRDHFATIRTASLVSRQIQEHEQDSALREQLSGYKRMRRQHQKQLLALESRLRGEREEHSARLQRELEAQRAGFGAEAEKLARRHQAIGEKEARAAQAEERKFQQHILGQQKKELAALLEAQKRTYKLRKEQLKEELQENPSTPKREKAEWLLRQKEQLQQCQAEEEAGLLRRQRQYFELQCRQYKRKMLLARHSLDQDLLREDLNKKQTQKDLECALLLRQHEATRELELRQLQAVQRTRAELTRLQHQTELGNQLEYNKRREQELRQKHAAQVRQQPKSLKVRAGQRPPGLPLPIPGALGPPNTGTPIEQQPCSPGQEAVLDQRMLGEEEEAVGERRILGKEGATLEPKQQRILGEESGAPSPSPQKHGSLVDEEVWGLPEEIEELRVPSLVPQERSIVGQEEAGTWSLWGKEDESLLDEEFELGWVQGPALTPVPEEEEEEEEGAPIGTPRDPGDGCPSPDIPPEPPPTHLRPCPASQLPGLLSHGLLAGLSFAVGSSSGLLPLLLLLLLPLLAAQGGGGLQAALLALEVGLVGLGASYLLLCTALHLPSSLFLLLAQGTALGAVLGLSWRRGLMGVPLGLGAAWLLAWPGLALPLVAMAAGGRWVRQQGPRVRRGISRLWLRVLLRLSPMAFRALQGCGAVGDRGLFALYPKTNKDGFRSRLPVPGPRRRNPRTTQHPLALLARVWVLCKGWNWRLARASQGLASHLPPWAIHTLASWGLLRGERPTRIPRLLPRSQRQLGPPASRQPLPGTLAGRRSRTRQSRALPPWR
The following applies: at 1 µM.

Test [2] has as its target T1, Serine/threonine-protein kinase TAO2 (Homo sapiens). To be noted: at 10 µM.
The target in test [3] is T2, Serine/threonine-protein kinase TAO3 (Homo sapiens) (UniProt Q9H2K8).
T2 sequence (whole entry): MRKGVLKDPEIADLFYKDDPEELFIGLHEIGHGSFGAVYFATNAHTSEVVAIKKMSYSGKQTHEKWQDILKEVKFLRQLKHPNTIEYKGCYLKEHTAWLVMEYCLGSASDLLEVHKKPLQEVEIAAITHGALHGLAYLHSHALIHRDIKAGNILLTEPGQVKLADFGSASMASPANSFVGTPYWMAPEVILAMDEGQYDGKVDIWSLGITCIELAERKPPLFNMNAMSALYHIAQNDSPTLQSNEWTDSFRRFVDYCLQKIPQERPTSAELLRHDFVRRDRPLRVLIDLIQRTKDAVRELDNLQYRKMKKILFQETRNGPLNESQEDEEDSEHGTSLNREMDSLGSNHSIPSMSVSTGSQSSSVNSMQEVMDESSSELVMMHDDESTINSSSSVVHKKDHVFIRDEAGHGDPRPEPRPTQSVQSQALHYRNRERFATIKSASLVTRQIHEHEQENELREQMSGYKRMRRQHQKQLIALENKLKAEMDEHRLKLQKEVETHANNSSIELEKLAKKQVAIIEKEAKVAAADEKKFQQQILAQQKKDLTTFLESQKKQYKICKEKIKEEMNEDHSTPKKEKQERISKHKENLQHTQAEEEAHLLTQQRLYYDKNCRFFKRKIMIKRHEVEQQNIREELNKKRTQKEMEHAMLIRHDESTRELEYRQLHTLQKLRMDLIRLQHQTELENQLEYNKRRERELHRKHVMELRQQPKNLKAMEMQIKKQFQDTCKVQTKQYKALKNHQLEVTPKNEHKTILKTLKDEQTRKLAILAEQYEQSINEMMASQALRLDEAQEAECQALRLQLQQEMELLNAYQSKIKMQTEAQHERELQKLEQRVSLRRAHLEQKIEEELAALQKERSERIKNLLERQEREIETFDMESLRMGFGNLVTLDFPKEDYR
The following applies: at 1 µM.

Test [4] concerns the target T2, Serine/threonine-protein kinase TAO3 (Homo sapiens). The following applies: at 10 µM.
Test [5] deals with T3, Serine/threonine-protein kinase TBK1 (Homo sapiens) (UniProt Q9UHD2).
T3 sequence (whole entry): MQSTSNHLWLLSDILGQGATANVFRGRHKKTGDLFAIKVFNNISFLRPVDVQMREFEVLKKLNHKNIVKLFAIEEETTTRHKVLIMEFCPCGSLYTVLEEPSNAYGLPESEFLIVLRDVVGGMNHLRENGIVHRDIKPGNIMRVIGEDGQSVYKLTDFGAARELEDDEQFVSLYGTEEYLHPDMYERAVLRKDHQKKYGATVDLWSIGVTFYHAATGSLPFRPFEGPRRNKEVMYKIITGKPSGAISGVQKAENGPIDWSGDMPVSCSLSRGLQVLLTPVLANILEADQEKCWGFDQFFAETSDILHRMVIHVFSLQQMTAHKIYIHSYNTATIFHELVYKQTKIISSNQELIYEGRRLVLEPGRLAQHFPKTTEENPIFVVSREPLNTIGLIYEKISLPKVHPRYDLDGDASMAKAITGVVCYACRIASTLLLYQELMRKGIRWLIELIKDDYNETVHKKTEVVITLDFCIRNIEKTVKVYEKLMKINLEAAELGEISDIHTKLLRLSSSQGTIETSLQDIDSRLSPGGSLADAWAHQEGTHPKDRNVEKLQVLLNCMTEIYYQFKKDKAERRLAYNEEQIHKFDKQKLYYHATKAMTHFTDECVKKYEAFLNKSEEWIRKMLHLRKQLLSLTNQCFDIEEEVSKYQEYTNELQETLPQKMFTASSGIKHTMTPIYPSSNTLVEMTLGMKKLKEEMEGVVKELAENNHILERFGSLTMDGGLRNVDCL
To be noted: at 1 µM.

The target in test [6] is T3, Serine/threonine-protein kinase TBK1 (Homo sapiens). To be noted: at 10 µM.
Test [7] addresses T4, TGF-beta receptor type-1 (Homo sapiens) (UniProt P36897).
T4 sequence (whole entry): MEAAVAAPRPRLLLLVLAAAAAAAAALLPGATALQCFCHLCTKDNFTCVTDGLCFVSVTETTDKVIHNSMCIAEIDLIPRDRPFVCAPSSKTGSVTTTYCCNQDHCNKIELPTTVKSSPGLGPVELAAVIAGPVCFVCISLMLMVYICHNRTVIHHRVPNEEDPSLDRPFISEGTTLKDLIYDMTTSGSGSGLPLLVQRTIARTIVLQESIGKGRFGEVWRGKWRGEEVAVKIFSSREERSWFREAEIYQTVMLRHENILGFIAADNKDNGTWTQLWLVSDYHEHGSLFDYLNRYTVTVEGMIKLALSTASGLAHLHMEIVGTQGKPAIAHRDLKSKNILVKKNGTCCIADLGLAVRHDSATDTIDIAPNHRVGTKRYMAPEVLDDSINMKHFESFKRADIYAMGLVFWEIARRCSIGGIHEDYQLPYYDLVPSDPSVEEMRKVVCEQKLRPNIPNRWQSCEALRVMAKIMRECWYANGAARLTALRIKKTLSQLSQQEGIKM
The following applies: at 1 µM.

The target of test [8] is T4, TGF-beta receptor type-1 (Homo sapiens). The following applies: at 10 µM.
Test [9] concerns the target Insulin-like growth factor 1 receptor (Homo sapiens) (UniProt P08069). The following applies: at 1 µM.
For test [10] the target is unchanged. To be noted: at 10 µM.
Test [11] concerns the target Tyrosine-protein kinase SYK (Homo sapiens) (UniProt P43405). The following applies: at 10 µM.
Test [12] deals with T5, Serine/threonine-protein kinase TAO1 (Homo sapiens) (UniProt Q7L7X3).
T5 sequence (whole entry): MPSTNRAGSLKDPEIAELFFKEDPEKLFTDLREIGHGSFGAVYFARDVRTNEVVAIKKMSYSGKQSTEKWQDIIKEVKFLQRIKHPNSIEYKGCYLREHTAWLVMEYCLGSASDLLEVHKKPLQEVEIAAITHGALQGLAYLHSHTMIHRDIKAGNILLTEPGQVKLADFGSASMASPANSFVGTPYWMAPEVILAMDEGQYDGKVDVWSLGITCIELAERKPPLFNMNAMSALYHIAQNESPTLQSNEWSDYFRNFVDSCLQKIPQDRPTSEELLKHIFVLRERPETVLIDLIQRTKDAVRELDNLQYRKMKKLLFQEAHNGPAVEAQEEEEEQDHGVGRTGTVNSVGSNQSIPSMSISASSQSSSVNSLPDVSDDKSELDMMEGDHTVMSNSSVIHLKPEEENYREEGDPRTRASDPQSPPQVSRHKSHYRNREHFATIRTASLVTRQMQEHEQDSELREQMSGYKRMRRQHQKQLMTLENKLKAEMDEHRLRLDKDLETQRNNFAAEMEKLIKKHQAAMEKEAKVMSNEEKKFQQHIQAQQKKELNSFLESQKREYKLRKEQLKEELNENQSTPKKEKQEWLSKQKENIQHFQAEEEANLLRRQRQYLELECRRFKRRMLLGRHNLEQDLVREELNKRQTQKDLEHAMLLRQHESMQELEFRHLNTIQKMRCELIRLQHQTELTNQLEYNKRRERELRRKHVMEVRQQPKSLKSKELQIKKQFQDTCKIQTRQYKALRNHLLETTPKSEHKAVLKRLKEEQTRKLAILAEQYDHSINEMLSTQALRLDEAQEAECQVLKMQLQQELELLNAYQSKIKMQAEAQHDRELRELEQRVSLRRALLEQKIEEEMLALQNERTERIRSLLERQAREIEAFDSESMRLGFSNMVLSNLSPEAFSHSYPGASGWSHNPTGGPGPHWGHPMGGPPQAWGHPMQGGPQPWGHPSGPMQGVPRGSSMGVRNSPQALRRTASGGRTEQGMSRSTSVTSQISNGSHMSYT
The following applies: at 10 µM.

Test [13] addresses T6, Inhibitor of nuclear factor kappa-B kinase subunit alpha (Homo sapiens) (UniProt O15111).
T6 sequence (whole entry): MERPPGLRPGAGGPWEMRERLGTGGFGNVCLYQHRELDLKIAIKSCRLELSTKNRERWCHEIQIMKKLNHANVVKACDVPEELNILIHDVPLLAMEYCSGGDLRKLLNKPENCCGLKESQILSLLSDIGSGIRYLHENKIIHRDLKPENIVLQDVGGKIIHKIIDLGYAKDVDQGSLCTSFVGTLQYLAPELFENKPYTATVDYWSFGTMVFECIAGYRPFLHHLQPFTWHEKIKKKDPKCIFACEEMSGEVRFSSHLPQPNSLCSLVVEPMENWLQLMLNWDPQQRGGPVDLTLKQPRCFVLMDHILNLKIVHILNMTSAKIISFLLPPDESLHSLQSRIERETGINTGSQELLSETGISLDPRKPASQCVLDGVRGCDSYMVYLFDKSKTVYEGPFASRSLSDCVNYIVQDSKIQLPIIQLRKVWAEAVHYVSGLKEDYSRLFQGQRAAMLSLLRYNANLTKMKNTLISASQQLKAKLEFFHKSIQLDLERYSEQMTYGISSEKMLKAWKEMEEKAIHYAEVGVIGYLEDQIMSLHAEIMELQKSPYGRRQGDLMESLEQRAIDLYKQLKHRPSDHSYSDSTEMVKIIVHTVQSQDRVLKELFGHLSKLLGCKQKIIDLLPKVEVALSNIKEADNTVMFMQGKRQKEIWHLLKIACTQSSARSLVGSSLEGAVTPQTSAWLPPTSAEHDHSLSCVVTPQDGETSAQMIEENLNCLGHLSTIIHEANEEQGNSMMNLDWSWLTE
To be noted: at 1 µM.

Test [14] concerns the target T6, Inhibitor of nuclear factor kappa-B kinase subunit alpha (Homo sapiens). The following applies: at 10 µM.
Test [15] addresses T7, Inhibitor of nuclear factor kappa-B kinase subunit beta (Homo sapiens) (UniProt O14920).
T7 sequence (whole entry): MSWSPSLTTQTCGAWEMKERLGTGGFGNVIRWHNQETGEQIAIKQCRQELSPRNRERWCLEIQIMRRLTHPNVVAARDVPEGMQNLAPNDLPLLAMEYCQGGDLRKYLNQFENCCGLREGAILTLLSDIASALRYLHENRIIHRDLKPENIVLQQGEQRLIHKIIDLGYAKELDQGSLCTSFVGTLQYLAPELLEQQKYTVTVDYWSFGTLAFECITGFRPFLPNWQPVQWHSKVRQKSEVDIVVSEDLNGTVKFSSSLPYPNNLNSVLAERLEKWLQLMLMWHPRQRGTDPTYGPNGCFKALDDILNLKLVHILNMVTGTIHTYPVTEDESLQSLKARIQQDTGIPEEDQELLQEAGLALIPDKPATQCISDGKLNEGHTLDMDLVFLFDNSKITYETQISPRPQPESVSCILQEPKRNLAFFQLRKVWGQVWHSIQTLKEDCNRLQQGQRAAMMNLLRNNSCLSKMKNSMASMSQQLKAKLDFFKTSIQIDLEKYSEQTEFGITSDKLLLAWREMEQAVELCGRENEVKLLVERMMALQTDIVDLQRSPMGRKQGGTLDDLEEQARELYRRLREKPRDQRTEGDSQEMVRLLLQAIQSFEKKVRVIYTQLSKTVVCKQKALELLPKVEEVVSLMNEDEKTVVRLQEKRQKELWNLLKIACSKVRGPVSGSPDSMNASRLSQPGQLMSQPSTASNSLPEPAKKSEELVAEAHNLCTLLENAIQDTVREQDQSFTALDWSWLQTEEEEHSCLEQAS
To be noted: at 1 µM.

Test [16] concerns the target T7, Inhibitor of nuclear factor kappa-B kinase subunit beta (Homo sapiens). To be noted: at 10 µM.

Chain of Insulin-like growth factor 1 receptor (Homo sapiens) (P08069 31-736 limits assumed): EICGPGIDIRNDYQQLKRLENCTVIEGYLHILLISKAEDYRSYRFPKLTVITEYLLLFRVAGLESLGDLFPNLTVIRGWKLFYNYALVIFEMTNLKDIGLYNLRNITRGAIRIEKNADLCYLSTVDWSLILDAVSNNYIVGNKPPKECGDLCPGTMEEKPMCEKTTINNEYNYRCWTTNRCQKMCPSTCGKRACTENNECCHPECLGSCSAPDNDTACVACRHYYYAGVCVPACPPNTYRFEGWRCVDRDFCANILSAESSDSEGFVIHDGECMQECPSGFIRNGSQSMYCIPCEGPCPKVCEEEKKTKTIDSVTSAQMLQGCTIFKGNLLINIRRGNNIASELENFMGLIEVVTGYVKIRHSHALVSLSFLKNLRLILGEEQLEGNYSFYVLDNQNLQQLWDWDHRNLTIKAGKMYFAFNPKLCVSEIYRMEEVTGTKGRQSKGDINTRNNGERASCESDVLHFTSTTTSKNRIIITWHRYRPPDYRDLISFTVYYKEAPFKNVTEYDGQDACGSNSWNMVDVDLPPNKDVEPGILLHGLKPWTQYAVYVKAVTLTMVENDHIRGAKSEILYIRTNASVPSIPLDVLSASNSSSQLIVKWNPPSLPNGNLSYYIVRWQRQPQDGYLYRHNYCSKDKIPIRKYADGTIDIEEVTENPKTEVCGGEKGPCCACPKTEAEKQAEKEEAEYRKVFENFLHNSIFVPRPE
Chain of Insulin-like growth factor 1 receptor (Homo sapiens) (P08069 741-1367 limits assumed): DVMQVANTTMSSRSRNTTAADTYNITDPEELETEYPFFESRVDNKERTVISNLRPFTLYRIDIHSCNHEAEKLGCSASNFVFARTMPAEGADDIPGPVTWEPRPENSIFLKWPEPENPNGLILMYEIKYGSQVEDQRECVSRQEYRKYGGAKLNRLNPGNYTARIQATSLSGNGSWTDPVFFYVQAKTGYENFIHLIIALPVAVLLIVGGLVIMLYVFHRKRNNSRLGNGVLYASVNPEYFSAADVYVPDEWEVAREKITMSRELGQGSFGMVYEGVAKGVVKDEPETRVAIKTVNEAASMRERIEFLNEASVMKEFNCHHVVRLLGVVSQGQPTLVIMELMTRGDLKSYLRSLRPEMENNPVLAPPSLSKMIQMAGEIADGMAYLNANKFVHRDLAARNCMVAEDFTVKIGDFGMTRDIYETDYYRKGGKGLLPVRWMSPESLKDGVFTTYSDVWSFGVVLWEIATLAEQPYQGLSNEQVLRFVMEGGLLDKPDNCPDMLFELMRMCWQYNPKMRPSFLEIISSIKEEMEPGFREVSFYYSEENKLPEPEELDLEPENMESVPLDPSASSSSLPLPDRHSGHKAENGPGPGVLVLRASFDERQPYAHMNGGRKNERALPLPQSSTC

Consider `NC(=O)Nc1sc(-c2ccc(F)cc2)cc1C(N)=O`, for which the residual activity was found to be 39% in [1]; 6% in test [2]; 61% in test [3]; 16% in [4]; 35% in test [5]; 6% in [6]. Moreover, the residual activity in test [7] was determined as 75%; in [8] it was 74%; in test [9], 65%; in test [10], 19%.

Consider `COc1cc2c(cc1OC)-c1n[nH]c(Nc3cccc(F)c3)c1C2`, for which the residual activity in test [11] stood at 76%; in test [12] it was 61%; in [2], 78%; in [5] it was 52%; in [6] it was 43%; in test [7], 78%. In addition, the residual activity in [8] worked out at 66%; in test [13], 109%; in test [14] it was 112%; in [15], 101%; in test [16], 110%.

The record behind these values is ChEMBL document CHEMBL2218924, “A broad activity screen in support of a chemogenomic map for kinase signalling research and drug discovery” (Biochem J, 2013).
